According to PubChem BioAssay AID1942 (Johns Hopkins Ion Channel Center, 2009):
Out of some 2,400 compounds screened, about 580 (24%) were called active.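 Rule for the calls: active = activity change at or above the mean plus 3 SD of buffer wells without dofetilide, per plate; inactive = the rest.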 Only a sample is shown.

Target: Potassium voltage-gated channel subfamily KQT member 2 (Rattus norvegicus) (UniProt O88943)
Assay: KCNQ2 potentiation in CHO cells – cell-based, FluxOR thallium flux, counter-screen for hERG block protector project, confirmation (AID 1942);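 note: normalized value minus buffer-control mean plus three SD of buffer wells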
Settings: FluxOR thallium flux fluorescence, at 10 µM, hits give high values

Chain of Potassium voltage-gated channel subfamily KQT member 2 (Rattus norvegicus) (O88943 whole entry, looked up): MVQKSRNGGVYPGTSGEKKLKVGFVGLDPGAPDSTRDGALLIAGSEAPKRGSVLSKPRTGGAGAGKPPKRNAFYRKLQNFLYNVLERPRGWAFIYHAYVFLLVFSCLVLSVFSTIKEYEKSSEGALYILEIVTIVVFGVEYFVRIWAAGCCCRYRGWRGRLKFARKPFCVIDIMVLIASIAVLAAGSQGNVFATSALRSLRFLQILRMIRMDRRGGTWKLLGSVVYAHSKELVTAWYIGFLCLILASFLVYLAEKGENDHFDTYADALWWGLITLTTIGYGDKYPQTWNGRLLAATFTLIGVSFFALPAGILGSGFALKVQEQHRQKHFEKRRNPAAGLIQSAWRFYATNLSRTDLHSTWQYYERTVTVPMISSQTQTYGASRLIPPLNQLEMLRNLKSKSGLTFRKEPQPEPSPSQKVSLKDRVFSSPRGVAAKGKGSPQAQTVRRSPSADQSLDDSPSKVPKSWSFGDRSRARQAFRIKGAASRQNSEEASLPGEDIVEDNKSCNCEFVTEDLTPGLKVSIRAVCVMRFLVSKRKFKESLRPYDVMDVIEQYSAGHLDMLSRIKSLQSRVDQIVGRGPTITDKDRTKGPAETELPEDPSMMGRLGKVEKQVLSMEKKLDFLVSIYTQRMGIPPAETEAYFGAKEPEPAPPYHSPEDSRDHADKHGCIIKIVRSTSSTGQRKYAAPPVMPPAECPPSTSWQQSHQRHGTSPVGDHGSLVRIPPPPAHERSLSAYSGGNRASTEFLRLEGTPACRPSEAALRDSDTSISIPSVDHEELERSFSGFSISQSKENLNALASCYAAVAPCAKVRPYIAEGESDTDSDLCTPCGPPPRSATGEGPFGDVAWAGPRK

Row | SMILES | activity change, less the hit threshold
1 | Cc1ccc(NC(=O)c2ccc(NC3=NC4CS(=O)(=O)CC4S3)cc2)cc1 (configuration not stated) | -20.8% (inactive)
2 | O=C(Nc1cccc(Br)c1)C1CCCC1 | -12.2% (inactive)
3 | Cc1ccc(N=Cc2cc(Cl)cc(Cl)c2O)nc1 | 22.5% (active)
4 | COc1ccc2nc(/N=C/c3c(C)[nH]n(-c4ccc(C)cc4C)c3=O)sc2c1 | 23% (active)
5 | COc1ccc(C(=O)NNC(=O)C(=O)Nc2cccc3ccccc23)cc1 | 59.1% (active)
6 | CC(=O)c1n[nH]nc1NC(=O)c1ccccc1 | -9.7% (inactive)
7 | Cc1cc2c(cc(C(=O)OC(C(=O)NCc3ccco3)C(C)C)n2C)o1 (configuration not stated) | -16.3% (inactive)
8 | Fc1ccccc1-c1n[nH]c(=S)n1C1CC1 | -17.8% (inactive)
9 | CCc1ccc2c(c1)c(N=NC1=NC(=O)CS1)c(O)n2CC | 26.5% (active)
10 | Cc1ccc(C(C)C)cc1S(=O)(=O)NC1CC(C)(C)NC(C)(C)C1 | -26% (inactive)
11 | O=c1[nH]c2ccc(S(=O)(=O)NCc3ccccc3)cc2[nH]1 | -14% (inactive)
12 | Cc1cc(-c2nnc(SCC(=O)Nc3ccc(C(F)(F)F)cc3)n2C)no1 | -23.1% (inactive)
13 | CC1CCCC(NC(=S)NC(=O)c2cncc(Br)c2)C1C (configuration not stated) | -12% (inactive)
14 | CCC(C)NC(=O)CSc1ncnc2sccc12 (configuration not stated) | -14.8% (inactive)
15 | CCCCNC(=O)c1onc(CSc2nc3ccccc3[nH]2)c1C(=O)NCCCC | -19% (inactive)
16 | C=CCN(c1ccc(C(=O)NC(C)C)cc1)S(C)(=O)=O | -16.8% (inactive)
17 | COc1ccc2nc(N3CCCCC3)c(/C=C3\SC(=S)NC3=O)cc2c1 | -17.9% (inactive)
18 | CCC1CCCCN1C(=S)NC(=O)c1ccc([N+](=O)[O-])cc1 (configuration not stated) | 32.5% (active)
19 | Oc1c(Cl)cc(Cl)cc1/C=N/c1nccs1 | 32.3% (active)
20 | CC(=O)N1c2ccc(N=Cc3cc(Br)cc(Br)c3O)cc2CC1C (configuration not stated) | 0.4% (active)
21 | O=C(O)C1CCN1C1CCCCC1 (configuration not stated) | -22.9% (inactive)
22 | O=C(NC(=S)N1CCCc2ccccc21)c1ccc(Br)cc1 | 18.2% (active)
23 | COc1ccc(NC(=O)C(=O)NNC(=O)C(C)Oc2ccc(Cl)cc2Cl)cc1 (configuration not stated) | 32.6% (active)
24 | CCC(=O)c1cc2c(C)cc(=O)oc2c(C)c1O | -12.6% (inactive)
25 | Cc1ccc(/C=N/Nc2ccc(C(=O)O)cc2)o1 | -9.1% (inactive)

Row | SMILES | activity change, less the hit threshold
26 | Cc1ccc(Oc2ccc(OCC(=O)NC(CC(C)C)C(=O)O)cc2)cc1 (configuration not stated) | -14.9% (inactive)
27 | O=C(Nc1ccc(Cl)c(-c2nc3ccccc3[nH]2)c1)c1cccnc1 | -40.7% (inactive)
28 | c1ccc2c(c1)c1ccccc1n1c(-c3ccc4c(c3)OCO4)nnc21 | -10% (inactive)
29 | CC1(C)Cc2c(sc(NC(=O)C(=O)N3CCCC3)c2C#N)CO1 | -3.6% (inactive)
30 | O=S(=O)(c1ccc(F)cc1)N1CCN(c2ccc(F)cc2)CC1 | -13.8% (inactive)
31 | Cc1ccccc1OC(=O)n1c(=S)oc2cc(Cl)ccc21 | 9.7% (active)
32 | CC(NC(=O)NC1CCCCC1)c1ccc2c(c1)OCO2 (configuration not stated) | 51% (active)
33 | CC(C)OC(=O)C1CC(C)(O)C(=O)C(C(=O)OC(C)C)C1c1ccc([N+](=O)[O-])cc1 (configuration not stated) | -20.5% (inactive)
34 | CCNC(=S)Nc1scc(-c2ccccc2)c1C(=O)OCC | 10.6% (active)
35 | COc1ccc2nc(-n3c(O)c(C4=c5ccccc5=NC4=O)[nH]c3=S)sc2c1 | -16.8% (inactive)
36 | O=C(Nc1nc2c(Br)cc(Br)cc2c(=O)s1)C1CCC1 | 9.5% (active)
37 | CCOC(=O)c1c(NS(=O)(=O)c2ccc(Br)cc2)sc2c1CCC2 | 5.6% (active)
38 | COc1cc(NC(=O)c2ccc3c(c2)OCO3)ccc1NC(=O)c1cccs1 | -18.6% (inactive)
39 | Cn1ncc2c(NNC(=O)Cc3ccccc3)ncnc21 | -14.4% (inactive)
40 | O=C(Nc1ccccc1C(=O)O)c1ccc(NC(=O)C2CC2)cc1 | -20.5% (inactive)
41 | CCNC(=O)C/C(C)=N/NC(=O)C(=O)Nc1ccc(CC)cc1 | 4.9% (active)
42 | C/C(Nc1cccc(F)c1)=C(/C#N)C(N)=O | -14.7% (inactive)
43 | Cc1ccc(S(=O)(=O)Nc2ccc(O)c3ccccc23)c(C)c1 | -27% (inactive)
44 | CC(C)CN(C(=O)COC(=O)CNC(=O)c1ccccc1F)c1c(N)n(Cc2ccccc2)c(=O)[nH]c1=O | -7.7% (inactive)
45 | CNC(=O)CSc1nnc(-c2ccco2)n1-c1ccccc1 | -16.7% (inactive)
46 | N#CC(=C1SC=CS1)c1nc(-c2ccccc2)cs1 | -21.5% (inactive)
47 | O=C(Cc1ccccc1)Nn1c(-c2ccccc2)nc2ccccc2c1=O | 29.9% (active)
48 | C=CCN(CC=C)C(=S)NC(=O)/C=C/c1ccc(OC)cc1 | -0.6% (inactive)
49 | CCOC(=O)C1=C(Cc2ccc(C)cc2)C(=O)c2ccccc2C1=O | -0.5% (inactive)
50 | Cc1cccc(Cn2c(O)c(N=NC(=S)Nc3ccccc3F)c3ccccc32)c1 | -22.3% (inactive)

Row | SMILES | activity change, less the hit threshold
51 | Cc1cc(C)c(C(=O)c2ccc(C(=O)N3CCCCC3)cc2)c(C)c1 | 9.9% (active)
52 | COc1ccc(-c2cc(C(=O)Nc3ccccc3SC)no2)cc1 | -15.3% (inactive)
53 | CC(=O)Nc1ccc(S(=O)(=O)NC2(C(F)(F)F)C(=O)Nc3c2c(=O)[nH]c(=O)n3C)cc1 (configuration not stated) | -12.3% (inactive)
54 | CCCCn1c(=S)[nH]c2ccccc2c1=O | 3.1% (active)
55 | Cc1cccc(/C=N/n2c(COc3ccccc3)n[nH]c2=S)c1 | -13.8% (inactive)
56 | COCC1CCCN(C(=O)c2ccc3oc(C(C)C)nc3c2)C1 (configuration not stated) | -11.7% (inactive)
57 | O=C(CCNC(=O)C1CCN(S(=O)(=O)c2ccc(F)cc2)CC1)NCc1ccc(Cl)cc1 | -18.1% (inactive)
58 | Cn1cc(CCC(=O)N2CCCC(Nc3ccc(F)cc3)C2)cn1 (configuration not stated) | -23.8% (inactive)
59 | COc1cc(/C=C2/C(=O)NN(c3ccc(Cl)c(Cl)c3)C2=O)cc([N+](=O)[O-])c1O | -18.7% (inactive)
60 | COc1cc(C2NC(=O)NC(C)=C2C(=O)OCC2CCCCC2)ccc1O (configuration not stated) | -7.2% (inactive)
61 | O=c1oc2cc(OCCO)ccc2c2c1CCCC2 | -17.1% (inactive)
62 | CC(=O)Cn1c(=O)c2c(nc3n2CCCN3Cc2ccccc2)n(C)c1=O | -11.9% (inactive)
63 | Cc1cc(=S)[nH]c2c(C)cccc12 | -3.9% (inactive)
64 | Cc1ccc(NC(=O)CCC(=O)OCC(F)(F)C(F)F)cc1 | -23% (inactive)
65 | COc1ccc(NC(=O)C(=O)NNC(=O)COc2ccc(OC)cc2)cc1 | -24.3% (inactive)
66 | O=C(NC(=S)Nc1cc(C(F)(F)F)ccc1Cl)c1ccccc1 | -6.4% (inactive)
67 | O=C(NCCCN1CCOCC1)c1ccc(CS(=O)(=O)Cc2ccccc2Cl)o1 | -26.5% (inactive)
68 | Cc1oc(-c2cccs2)nc1CN1CCC(C(=O)N2CCCC2)CC1 | -17.4% (inactive)
69 | Cn1nnnc1SCC(=O)NC1CCCc2ccccc21 (configuration not stated) | -30.8% (inactive)
70 | COc1cc(OC)cc(C(=O)NC(=S)N(Cc2ccccc2)C(C)C)c1 | 31.3% (active)
71 | CCC1(C(=O)O)NC(c2cc(OC)ccc2O)C2C(=O)N(Cc3ccccc3)C(=O)C21 (configuration not stated) | -9.2% (inactive)
72 | Nc1nc(O)c(N=Nc2ccc(S(N)(=O)=O)cc2)c(=O)[nH]1 | -16.5% (inactive)
73 | CN(C1=C(NC(=O)c2ccccc2)C(=O)c2ccccc2C1=O)C1CCS(=O)(=O)C1 (configuration not stated) | -3.2% (inactive)
74 | CCCCOC(=O)Nc1nnc(C(C)C)s1 | -15.9% (inactive)
75 | O=C(N=C1SC2CS(=O)(=O)CC2N1c1cccc(Cl)c1Cl)C1CCCO1 (configuration not stated) | -21.2% (inactive)

Row | SMILES | activity change, less the hit threshold
76 | COc1ccc(S(=O)(=O)Nc2ccc(Cl)cn2)c(C)c1C | -12.1% (inactive)
77 | COC(=O)CC1C(=O)NCCN1C(=S)NC(=O)c1sc2ccccc2c1Cl (configuration not stated) | -11.2% (inactive)
78 | Cc1ccc(-c2onc3ccc(Cl)cc23)cc1 | -16.5% (inactive)
79 | O=C(COc1ccc2c3c(c(=O)oc2c1)CCC3)N[C@@H](Cc1ccccc1)C(=O)O | 8.1% (active)
80 | CC(C)(C)OC(=O)NCCCC(CCCNC(=O)OC(C)(C)C)C(=O)O | -22.6% (inactive)
81 | Oc1ccc2[nH]cnc2c1CN1CCCCC1 | -16.5% (inactive)
82 | Cc1ccccc1Cn1c(O)c(N=NC(=S)Nc2ccccc2F)c2ccccc21 | -20.7% (inactive)
83 | CCOC(=O)c1sc(NC(=S)NC(=O)c2ccc(OC)cc2)nc1C | -10.9% (inactive)
84 | CCOC(=O)N/N=C/C=C/c1ccccc1[N+](=O)[O-] | 5.2% (active)
85 | CC(C)(C)c1ccc(C(=O)CC(=O)c2cc(Cl)ccc2O)cc1 | -11.6% (inactive)
86 | Cc1sc2nc[nH]c(=S)c2c1-c1ccccc1 | 41.3% (active)
87 | COc1ccc(Cc2c(O)nc(SCC(C)C)[nH]c2=O)cc1 | -20.7% (inactive)
88 | O=C(Nc1cccnc1)c1ccc(COc2cc(Cl)ccc2Cl)o1 | -20% (inactive)
89 | CCOc1ccccc1Nc1nc(-c2sc(C)nc2C)cs1 | -22% (inactive)
90 | CCc1ccc(S(=O)(=O)NC(=S)NC2CCCCC2)cc1 | 52.3% (active)
91 | Cc1nonc1CN(C)C(=O)c1ccc(OC2CCN(Cc3ccccn3)CC2)cc1 | -5.7% (inactive)
92 | Cc1ccc(C)c(OCc2cc(C(=O)N3CCNC(=O)C3)no2)c1 | -16% (inactive)
93 | Cn1c(=O)c2sc3c(c2n(CC(=O)Nc2ccccc2)c1=O)COC(C)(C)C3 | -11.1% (inactive)
94 | CC(C)C(=O)Nc1ccc(NC(=O)CCc2ccccc2)cn1 | -23.2% (inactive)
95 | CCCCCn1c(=S)[nH]c2ncccc2c1=O | 17.1% (active)
96 | Cc1ccccc1NC(=O)CN1C(=O)S/C(=C\c2ccc(-c3cc(C(=O)O)ccc3C)o2)C1=O | -10.8% (inactive)
97 | COc1ccc(C(=O)CC(=O)C(=O)Nc2ccccc2C(F)(F)F)cc1 | 7.4% (active)
